# Pf Dd2 inh: Plasmodium falciparum Dd2 growth inhibition; AID 1347417; P. falciparum Dd2 growth, SYBR Green, 72 h; 120,000 compounds, 4.3% hits; Potency, µM (highest dose often 28.9 µM), most hits filed as inhibitors; active = well fitted inhibition curve with a large enough effect; also: nearly all actives have a fitted effect of over 65% in size
#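 Readout: SYBR Green fluorescence, 485 nm excitation, 535 nm emission, after ~16 h lysis at 37C. Before that, Dd2-infected red cells (2.5% hematocrit) grew 72 h with compound, 29 uM top final concentration.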
# Numbers stand for hits; - = inactive; ! = a repeat was not active; [ ] = dose if it differs, or a comment. This excerpt belongs to a sample that is enriched for hits.
SMILES,Pf Dd2 inh
COc1ccc(C(CC(=O)N2CCC(C(N)=O)CC2)c2ccccc2)cc1 (configuration not stated),-
Cc1ccc(-c2cc3c(n2-c2ccc(C)cc2)CC(C)(C)CC3=O)cc1,-[5.79 µM]
COC1CN(C2CCN(C(=O)c3ccoc3)CC2)C12CCOCC2 (configuration not stated),-
CCOC(=O)N1CCc2c(sc3c2C(=O)NC(c2cc(OC)c(O)c(OC)c2)N3)C1 (configuration not stated),-
CCn1c(Cn2ccnc2C)nnc1C1CCN(C(=O)CCN)CC1,-
c1ccc2c(-c3nc4ccncc4[nH]3)c[nH]c2c1,13µM!
CC1CCc2nc(NC(=O)Cc3ccc(Cl)cc3)sc2C1 (configuration not stated),-
FC(F)(F)Oc1ccc2c(c1)NC(c1ccncc1)=NC(c1cccs1)=N2,-
NCc1cccc(-c2ccc(O)cc2)c1,-
COc1cncc(CN2CC[C@@H]3OCC(=O)N(C(C)C)[C@H]3CC2)c1,-
COc1ccc(-c2noc(CN3CCCCC3c3cccc(F)c3)n2)c(OC)c1OC (configuration not stated),-
Cc1ccc(-c2nc(-c3cccs3)c(-c3cccs3)[nH]2)cc1,-
Cn1ccnc1CNCC1(COc2cnccn2)C[C@@H](O)[C@@H](O)C1 (some centres not stated),-
CN(CC1CCOC1)C(=O)Nc1ccc(Cl)cc1F (configuration not stated),-[5.79 µM]
Cc1nc(-c2ccccc2Br)cc([C@H]2CN3CC[C@H]2C[C@@H]3CNC(=O)NC2CCCCC2)n1,-
CCc1ccc(NS(=O)(=O)c2ccc3[nH]cc(C(=O)NCCc4ccccc4)c(=O)c3c2)cc1,-
CSc1ccccc1C(=O)N1CCN(C(C)=O)CC(O)C1 (configuration not stated),-
CCNC(=O)NC[C@H]1C[C@@H]2CCN1C[C@@H]2c1cc(-c2ccc(N(C)C)cc2)nc(C)n1,-
CC(=O)N[C@H]1C[C@@H](Cc2cc(CC(C)C)on2)C1(C)C,-
CCOC(=O)N1CCN(Cc2nc3cc(NC(=O)CC(C)C)ccc3n2C(C)C)CC1,11.2µM
CCOc1ccc(CN(CCc2ccc3c(c2)OCO3)Cc2ccc(CC)cc2)cc1,-
COCC(=O)N[C@H]1C[C@H]2C(=O)NC[C@@H](CCC(=O)NCc3ccccc3)N2C1,-
Cc1cc(C[C@@H]2COC[C@@H]2NC(=O)c2csc(Cc3ccccc3)n2)on1,-
Cc1nc(-c2ccccc2)n(Cc2nc(-c3ccc(Cl)cc3)oc2C)c(=O)c1CCO,-
COc1ccc(C(=O)N2CCC[C@H]2c2nc(-c3ccc(F)cc3)no2)c(OC)c1,-
SMILES,Pf Dd2 inh
Cc1ccc(C(=O)NC[C@H]2C[C@@H]3CCN2C[C@@H]3c2cc(-c3ccc(F)cc3)nn2C)cc1,-
COc1ccc(N2CCN(C3CCCN(Cc4cc(=O)[nH]c(=O)[nH]4)C3)CC2)cc1 (configuration not stated),-
COc1cc(CNC(=O)c2cc3cn(C(C)C)cc3s2)cc(OC)c1,12.6µM
COC1CCN(C(=O)Cc2c[nH]c3ncc(-c4cnn(C)c4)cc23)CC1,-
CC(C)CC(=O)Nc1ccc2nc(SCC(=O)N3CCOCC3)sc2c1,-
Cc1cnc(C2CC2)n1CCNC(=O)c1cncn1C,-
Cc1nn(C)cc1C(=O)NCCn1c(C)cnc1C1CCC1,-
CCN(Cc1ccccc1)Cc1c(O)ccc2oc(C)c(C(=O)Nc3ccccc3C)c12,1.1µM
COc1ccc(C(=O)N2CCc3nnc([C@@H]4C[C@@H](O)CN4C(C)C)n3CC2)cn1,-
CCC(=O)N(C1CCOCC1)C1CCN(Cc2ccc(C)o2)CC1,-
CNC(=O)[C@@H]1C[C@H](Oc2ccccc2)CN1C(=O)CCOC,-
CCCCOc1ccc(-c2nonc2NC(=O)c2ccco2)cc1,-
Cc1ccc(-c2cccc(CN)c2)cc1Cl,11.2µM
O=c1cc(CCn2cccn2)nc(-c2ccc(CN3CCC[C@@H](O)C3)cc2)[nH]1,-
Cc1cccc(N2C(=O)N(Cc3cc(=O)n4ccccc4n3)c3ccccc3S2(=O)=O)c1,-
Cc1ccccc1NS(=O)(=O)c1ccc2[nH]cc(C(=O)NCCc3ccccc3)c(=O)c2c1,11.2µM
O=C1NC(=NC2CCCCC2)C2(CCN(Cc3cccnc3)C2)N1c1cccnc1 (configuration not stated),-
Cc1ccc(-c2nc(CN3C(=O)CN=C(c4ccccc4Cl)c4cc(Cl)ccc43)c(C)o2)cc1,11µM
CN1CCCN(C(=O)c2ccsc2)c2ccccc21,-
O=C(NCc1ccc(F)cc1)c1ccc(Nc2nc3ccccc3n3nnnc23)cc1,-
CC(C)NC(=O)C1CCc2nnc(C3CCN(C(=O)Nc4ccc(Cl)cc4)CC3)n21 (configuration not stated),-
Cc1noc(C)c1CC(=O)N1CCC(Cc2noc(-c3ccccc3)n2)C1 (configuration not stated),-
CCCN1CCCn2nc(CNC(=O)c3ccc(OC)nc3OC)cc2C1,-
COCc1cc(C[C@@H]2CC[C@H](O)[C@@H](CNC(=O)c3ccccc3)O2)no1,-
O=C(c1cc(-c2ccc(Br)cc2)n[nH]1)N1CCN(S(=O)(=O)c2ccc(Br)s2)CC1,8.9µM
SMILES,Pf Dd2 inh
COc1ccc(-c2c(C)c3ccc(O)c(CN4CCN(CCO)CC4)c3oc2=O)cc1OC,-
CCc1nnc2ccc(NCC3CCCO3)nn12 (configuration not stated),-
Cc1cc(N2CCN(c3cccc(C(F)(F)F)c3)CC2)n2nc(-c3ccccc3C)nc2n1,11.2µM
COc1ccc(C(=O)NC2CCN(C(=O)c3cc4c(=O)[nH]c(C)cn4n3)CC2)cc1,-
CCOc1ccc(CN2C[C@@H]3C(=O)N(Cc4ccc5c(c4)OCO5)C(=O)[C@@H]3C2)cc1,-
COc1ccccc1-c1cc([C@H]2CN3CC[C@H]2C[C@@H]3COC(=O)Nc2cccc(C(C)=O)c2)nc(C)n1,-
COCC[C@]1(O)CCN(C(=O)CCc2nc(-c3ccco3)no2)C[C@H]1C,-
COc1cccc(CC(=O)N2CCCn3nc(C)c(-c4ccnn4C(C)C)c32)c1,-
CCN1c2cc(C(=O)Nc3cc(F)cc(F)c3)ccc2C(=O)N2CCCCC21 (configuration not stated),-
CC(=O)Nc1cccc(-c2cc3c(cn2)CN(Cc2ccccc2)CCN3)c1,-
CCOC(=O)C1CCN(S(=O)(=O)c2cc3c4c(c2)CC(=O)N4CCC3)CC1,10µM
COc1ccc(C(=O)NC[C@H]2C[C@@H]3CCN2C[C@@H]3c2cc(-c3ccc(F)cc3)nn2C)cc1,-
O=C(Cc1ccc2c(c1)OCO2)N(Cc1ccncc1)Cc1cccc(OCCc2ccc(F)cc2)c1,11µM
CCCN(CCC)C(=O)CN1C(=O)NC2(CCC(C)CC2)C1=O (configuration not stated),-
O=C(c1cccc2[nH]ccc12)N1CCC(n2cc(-c3nc(-c4ccccc4)no3)nn2)CC1,-
CCOc1ccc(-n2c(-c3ccc(OC)cc3)cc3c2CC(C)(C)CC3=O)cc1,-
Cc1ccc(-c2n[nH]c3c2C(c2cccs2)N(c2ccc(Cl)cc2)C3=O)cc1 (configuration not stated),11.2µM
COc1ccc(OC)c(NC(=O)c2c(NCc3ccc(C)o3)sc3c2CCC(C)C3)c1 (configuration not stated),11.2µM
Cc1ccc(S(=O)(=O)N2C3CCCC2CC(=O)C3)cc1,-
CCOC(=O)c1ccc(N2C(=O)c3n[nH]c(-c4cccs4)c3C2c2ccc(Cl)cc2Cl)cc1 (configuration not stated),-
